A selection: hits, their analogues and other compounds. The true share with any hit is near 6%.
D1 PAM: Potentiators of Human D1 Dopamine Receptor: qHTS; HEK293 TREx D1 cells, calcium flux, dopamine EC20 potentiation; hit rate 0.036% among 360,000; AID 504651, 2011; potentiation, % at 10 µM; in the data active = potentiation above about 30%; note: 0% is about no effect
Target sequence (P21728 whole entry, looked up): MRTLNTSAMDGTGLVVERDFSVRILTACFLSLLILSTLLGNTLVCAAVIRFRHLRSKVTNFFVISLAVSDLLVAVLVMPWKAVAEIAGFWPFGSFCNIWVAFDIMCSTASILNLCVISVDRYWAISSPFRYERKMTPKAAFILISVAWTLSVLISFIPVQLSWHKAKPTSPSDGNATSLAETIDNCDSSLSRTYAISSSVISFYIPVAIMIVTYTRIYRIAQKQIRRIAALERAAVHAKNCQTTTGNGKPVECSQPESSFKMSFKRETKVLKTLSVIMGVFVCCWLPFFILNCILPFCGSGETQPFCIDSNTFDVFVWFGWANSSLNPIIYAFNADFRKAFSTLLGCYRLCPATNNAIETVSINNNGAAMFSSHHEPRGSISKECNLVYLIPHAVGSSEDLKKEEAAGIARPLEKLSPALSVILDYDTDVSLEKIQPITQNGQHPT
DRD3 agonist: qHTS of D3 Dopamine Receptor Agonist: qHTS; D3R DiscoveRx beta-arrestin cells, luminescence, 90 min; max activation, %; hit rate 0.58% among 410,000; AID 652048, 2013; in the data active = max activation above about 30%; note: 0% is about no effect
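Agonist-mode cell screen: cells plated at 1500/well and incubated overnight at 37 °C, then exposed to library compounds for 90 min at 37 °C. Detection reagent was added for 30–60 min at room temperature, and luminescence was read.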
D1 antagonist: Antagonist of Human D 1 Dopamine Receptor: qHTS; D(1A) dopamine receptor (Homo sapiens), P21728; HEK293 TREx D1 cells, calcium flux, dopamine EC80; hits give low values; activity change, negative = inhibition, % at 10 µM; hit rate 3.2% among 360,000; in the data active = activity change below about -30%; note: % is set by controls: 0 for no effect and ±100 for the full control effect
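Compound effects on dopamine-evoked calcium signalling were measured in tetracycline-induced HEK293 Trex D1 cells. Dopamine at EC80 followed a 180 s compound pre-read, and fluorescence was tracked kinetically for 180 s more.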
D3 antag: qHTS of D3 Dopamine Receptor Antagonist: qHTS. D(3) dopamine receptor (Homo sapiens), P35462. D3R cells, DiscoveRx beta-arrestin luminescence, antagonist mode; hits give low values. max response, negative = inhibition, %. hit rate 2.5% among 360,000. AID 652054, 2013; in the data active = max response below about -50%; inconclusive = no clear call, values can overlap the other calls; note: % is set by controls: 0 for no effect and ±100 for the full control effect
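Cells plated overnight at 1500 cells/well, then exposed to library compounds with dopamine controls for 90 minutes at 37 degrees C. DiscoveRx reagent added for 30–60 minutes at room temperature; luminescence read, quantitative HTS format.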
D1 ag: Allosteric Agonists of the Human D1 Dopamine Receptor: qHTS. HEK293 T-REx D1 cells, calcium flux, agonist mode. AID 504660, 2011. hit rate 1% among 360,000. D(1A) dopamine receptor (Homo sapiens), P21728. activation, % at 2 µM; in the data active = activation above about 30%; note: 0% is about no effect
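Inducible HEK293 T-REx D1 cells, force-coupled to calcium signalling, were plated at 4000 cells/well with tetracycline and held overnight at 30 C. After no-wash calcium dye loading, compound-evoked calcium rise over 180 s flagged agonists.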
Active calls of the source: *.

How did N/C(Cc1nc(-c2ccc(F)cc2)cs1)=N\O do in these assays?
D1 PAM: 11; DRD3 agonist: 9; D1 antagonist: -7; D3 antag: 5; D1 ag: 0

Results for Cc1cccc(NC(=O)c2ccc(C(=O)c3ccccc3)cc2)n1 ?
D1 PAM: 0; DRD3 agonist: 1; D1 antagonist: -35*; D3 antag: -1; D1 ag: 4

What do the screens show for `CC(=O)Nc1cccc(-c2ccnc3c2CC(C)(C(=O)Nc2ccccc2)O3)c1` (configuration not stated)?
DRD3 agonist: 3; D3 antag: 1

How did CC(C)c1ccc(/C=C2\SC(=S)N(CC(=O)NCCCN3CCOCC3)C2=O)cc1 do in these assays?
D1 PAM: -4; DRD3 agonist: -5; D1 antagonist: -35*; D3 antag: -1; D1 ag: 10

Results for COc1ccccc1C(C(=O)NC1CCCCC1)N(C(=O)c1csnn1)C1CC1 (configuration not stated) ?
DRD3 agonist: -4; D1 antagonist: -18; D3 antag: 16; D1 ag: 4

What do the screens show for `CC(C)C[C@H]1CNC(=S)N1C[C@H]1CCCN1C[C@H](Cc1ccc(O)cc1)N1C[C@H](CC(C)C)N(CC2CCCCCC2)C1=S`?
DRD3 agonist: -9; D3 antag: -65*

Results for O=C(c1ccc(CS(=O)c2ccccc2Cl)o1)N1CCN(c2ccccc2F)CC1 (configuration not stated) ?
D1 PAM: -5; DRD3 agonist: -16; D1 antagonist: -14; D1 ag: 1

What do the screens show for `O=C(NCCC1=CCCCC1)C1CCC(CNc2nc(=S)[nH]c3ccccc23)CC1` (configuration not stated)?
D1 PAM: 1; DRD3 agonist: -13; D1 antagonist: 9; D3 antag: -83*; D1 ag: 1

Results for Cc1nnc(SCC(=O)Nc2nccs2)s1 ?
D1 PAM: -6; DRD3 agonist: 2; D1 antagonist: 6; D3 antag: 3; D1 ag: -2

What do the screens show for `COc1ccc(C(NC(=O)c2ccc(F)cc2)c2ccccc2)cc1` (configuration not stated)?
D1 PAM: -3; DRD3 agonist: -4; D1 antagonist: -14; D3 antag: -3; D1 ag: 3

How did COc1ccc(OCCN2CCC(C(=O)NC(c3ccc(Cl)cc3)c3cccnc3)CC2)cc1 (configuration not stated) do in these assays?
DRD3 agonist: -15; D3 antag: 20

What do the screens show for `COc1ccc(C(CCN2CCCC2)c2c(OC)cc(OC)c3c(-c4ccccc4)cc(=O)oc23)cc1` (configuration not stated)?
D1 PAM: -11; DRD3 agonist: -16; D1 antagonist: -8; D3 antag: 12; D1 ag: 14

Results for Cc1ccc(CNC(=O)/C=C/c2ccccc2Cl)cc1 ?
D1 PAM: -3; DRD3 agonist: -4; D1 antagonist: -12; D3 antag: 5; D1 ag: 7

Results for CCc1[nH]nc2c1C(c1cccnc1)C(C#N)=C(N)O2 (configuration not stated) ?
D1 PAM: 2; DRD3 agonist: -2; D1 antagonist: -6; D3 antag: -21; D1 ag: 0

Results for COc1cc(C(C)=O)ccc1OCCCN1CCC(c2noc3cc(F)ccc23)CC1 ?
DRD3 agonist: -26

Results for O=C(Nc1ccccc1C(=O)Nc1ccccn1)c1ccccc1F ?
D1 PAM: 0; DRD3 agonist: -2; D1 antagonist: -2; D3 antag: -5; D1 ag: 5

Results for COc1ccccc1N1CCN(C(=O)C2CCN(S(=O)(=O)c3cccs3)CC2)CC1 ?
D1 PAM: 5; DRD3 agonist: -10; D1 antagonist: -9; D1 ag: 3

How did Fc1ccc(CNC(=S)NCc2cccc(Cl)c2)cc1 do in these assays?
D1 PAM: -4; DRD3 agonist: -14; D1 antagonist: -33*; D3 antag: -23; D1 ag: -1

What do the screens show for `COc1ccc(N2CCN(C(=O)CC(C)S(=O)(=O)c3ccc4c(c3)NC(=O)CO4)CC2)cc1` (configuration not stated)?
D1 PAM: -3; DRD3 agonist: 9; D1 antagonist: -32*; D3 antag: 34; D1 ag: 5

How did CCN1CCN(C(=O)c2cc3sccc3n2CC(=O)c2ccccc2)CC1 do in these assays?
D1 PAM: -5; DRD3 agonist: -38; D1 antagonist: 13; D3 antag: -56*; D1 ag: 2

What do the screens show for `CC(OC(=O)/C(C#N)=C/c1ccc(N(C)C)cc1)C(=O)N(C)c1ccccc1` (configuration not stated)?
D1 PAM: -5; DRD3 agonist: 7; D1 antagonist: -8; D3 antag: 13; D1 ag: 70*

Results for COC(=O)c1sc2cccc(F)c2c1S(=O)(=O)NCc1ccccc1Cl ?
D1 PAM: 2; DRD3 agonist: 4; D1 antagonist: -8; D1 ag: 6

Results for CN(C)c1ccc(/C=C2\N=C(c3ccc(Cl)c([N+](=O)[O-])c3)NC2=O)cc1 ?
D1 PAM: -3; DRD3 agonist: -13; D1 antagonist: -2; D3 antag: inconclusive; D1 ag: 35*

What do the screens show for `NC(=S)N=Nc1c(O)n(CC(=O)Nc2ccccc2)c2ccccc12`?
D1 PAM: -3; DRD3 agonist: -6; D1 antagonist: -16; D3 antag: -19; D1 ag: 1

Results for O=C(NCCc1ccccc1)c1ccnc(/C=N/O)c1 ?
D1 PAM: -11; DRD3 agonist: -5; D1 antagonist: -34*; D3 antag: -22; D1 ag: 1

What do the screens show for `Cc1cc(Cl)ccc1OCCCC(=O)N1CCN(C)CC1`?
D1 PAM: -10; DRD3 agonist: -10; D1 antagonist: -1; D3 antag: 0; D1 ag: 3

How did CCOC(=O)c1cnn(-c2ccccc2)c1-n1cccc1C(=O)C(=O)Nc1ccccc1 do in these assays?
D1 PAM: -4; DRD3 agonist: 3; D1 antagonist: -16; D3 antag: 0; D1 ag: 2

What do the screens show for `CCCCCn1c(CN2CCN(c3cccc(Cl)c3)CC2)nc2c1c(=O)n(C)c(=O)n2C`?
D1 PAM: -2; DRD3 agonist: 1; D1 antagonist: 9; D3 antag: -9; D1 ag: 3

Results for Cc1ccc(OCCN2CCN(c3ncnc4sc(C)c(C)c34)CC2)cc1 ?
D1 PAM: 2; DRD3 agonist: 33*; D1 antagonist: 4; D3 antag: 16; D1 ag: 3

Results for Cc1cccc(N2CCN(CCCNC(=O)c3ccc(NC(=O)C4=CSCCO4)cc3)CC2C)c1 (configuration not stated) ?
D1 PAM: -16; DRD3 agonist: -24; D1 antagonist: -40*; D3 antag: inconclusive; D1 ag: 18

Results for O=C(O)c1cc(-c2ccccc2)nn1Cc1ccccc1 ?
D1 PAM: 7; DRD3 agonist: 4; D1 antagonist: 5; D1 ag: -1

Results for COc1ccccc1NC(=O)Cn1c(=O)n(-c2cccc(C)c2)c(=O)c2c1c1cc(C)ccc1n2C ?
D1 PAM: -2; DRD3 agonist: 0; D1 antagonist: -1; D1 ag: 0

Assay outcomes as filed in PubChem.
